# Compound activity deposited in PubChem by several laboratories.
# Rows were chosen to be rich in hits. Some 32% of all compounds tested hit in one or more screens of this group.
# PostGolgi yeast – growth inhibition of a yeast mutant, post-Golgi transport screen. inhibition, % at 10 µM. post-Golgi transport phenotypic cell assay. 98,000 compounds, 0.9% hits;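 also: yeast cells grown in 1536-well plates; yeast grown about 18 h at 30C before absorbance read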
# PostGolgi ctrl – yeast control strain growth, post-Golgi counter-screen | efflux-deficient yeast background strain, growth absorbance A615, 16 h | inhibition, % at 10 µM | 98,000 compounds, 5% hits
# CYP2C9 inhib – blocks human cytochrome P450 2C9. P11712. CYP2C9 Supersomes, luciferin-H conversion, luminescence. inhibition, % at 5 µM. 96,000 compounds, 20% hits;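 active = blocking of liver enzyme CYP2C9 beyond about 50% at 5 µM, limit read from the data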
# CYP2C19 activ – activators of human cytochrome P450 2C19; P33261; recombinant CYP2C19, luciferin-H EGE luminescence; stronger effect = higher value; 0 = fully inhibited enzyme, 1 = untreated enzyme; activation factor at 5 µM; 96,000 tested, under 10 active; AID 1025;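 active = activation factor of at least 2 at 5 µM in the primary screen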;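 also: 0 = wells with 2.5 mM tranylcypromine and 1 = vehicle-only wells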
# Target sequence (P33261 whole entry, looked up): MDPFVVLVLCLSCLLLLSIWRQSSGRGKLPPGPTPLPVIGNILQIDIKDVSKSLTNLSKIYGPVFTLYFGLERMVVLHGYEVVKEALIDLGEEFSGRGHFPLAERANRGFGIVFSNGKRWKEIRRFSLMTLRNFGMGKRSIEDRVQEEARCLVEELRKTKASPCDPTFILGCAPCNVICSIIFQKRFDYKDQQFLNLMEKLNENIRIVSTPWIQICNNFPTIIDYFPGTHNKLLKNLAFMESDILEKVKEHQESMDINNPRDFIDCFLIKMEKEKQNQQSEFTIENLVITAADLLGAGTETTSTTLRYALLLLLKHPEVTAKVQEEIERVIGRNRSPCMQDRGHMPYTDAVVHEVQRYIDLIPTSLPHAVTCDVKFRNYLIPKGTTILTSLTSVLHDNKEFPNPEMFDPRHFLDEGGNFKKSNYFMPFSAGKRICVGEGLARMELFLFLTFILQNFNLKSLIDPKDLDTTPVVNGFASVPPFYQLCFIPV
# CYP2C9 activ – activators of human CYP2C9 | recombinant CYP2C9, luciferin-H conversion, luminescence; stronger effect = higher value; factor 1 = untreated enzyme, 0 = blocked | activation factor at 5 µM | 96,000 compounds, 1.4% hits;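 active = activation factor of 2 or more for CYP2C9 at a 5 µM dose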;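 also: 0 = sulfaphenazole-blocked wells and 1 = vehicle-only wells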
# CYP2C19 inh – blocks human cytochrome P450 2C19. P33261. CYP2C19 Supersomes, luciferin-H EGE luminescence, 30 min. inhibition, % at 5 µM. 96,000 compounds, 21% hits;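 active = CYP2C19 inhibition above a set limit at 5 µM in the primary screen, cut at about 50% in these data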;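 also: plate controls were negative control wells for no effect and 2.5 mM tranylcypromine positive control for full effect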
# The depositor's hits bear a star; x = no result shown. Rule as the data show it, unless noted: active = inhibition above about 30%; inactive = the rest.
SMILES,PostGolgi yeast,PostGolgi ctrl,CYP2C9 inhib,CYP2C19 activ,CYP2C9 activ,CYP2C19 inh
CCCc1cc(=O)n2[nH]c(Cc3ccccc3)nc2n1,-3.2,-0.2,26.6,1,0.7,-2.9
NC(=O)c1ccsc1NC(=O)COC(=O)C1CCCN1C(=O)c1cccs1 (stereo unspecified),-16.2,16.6,72.3*,0.3,0.3,72.4*
CN(C)S(=O)(=O)Oc1cccc(C(=O)Nc2ccccc2Cl)c1,7.3,1.2,51.8*,0.5,0.5,52.5*
O=C(O)c1cccc(NS(=O)(=O)c2cccc3nsnc23)c1,4.6,8.1,39.1,0.9,0.6,8.4
COc1ccc(CCN2C(=O)C(Oc3ccccc3C)C2c2ccc3c(c2)OCO3)cc1OC (stereo unspecified),0.5,16.0,59.7*,0.3,0.4,65.7*
O=C(Nc1nc(-c2ccccc2)cs1)c1cccc(S(=O)(=O)N2CCN(Cc3ccccc3)CC2)c1,0.5,-4.5,90.3*,0.5,0.1,53.4*
c1ccc(CSc2nncn2-c2ccccn2)cc1,24.0,7.9,18.9,0.1,0.8,88.1*
O=C(N/N=C\c1ccc(COc2ccc([N+](=O)[O-])cc2)o1)c1cccc(Cl)c1,-8.1,6.3,60.2*,0.7,0.4,34.1
CN(C)c1cccc(C(=O)Nc2ccc(N3CCOCC3)cc2)c1,7.8,-3.3,-81.0,1,1.8,2.4
C=CCn1c(SCC(=O)NC2CCCCC2)nnc1C1CCCCC1,12.4,4.9,2.9,1,1,0.3
CCOCCCNCC(=O)N1CCN(S(=O)(=O)c2ccc(C)cc2)CC1,4.2,2.0,-2.4,1,1,0.1
O=C(NCc1ccccc1)c1ccc(S(=O)(=O)N2CCCC2)cc1,15.6,14.3,30.1,1,0.7,4.4
Cc1ccc(C(C(=O)NCc2ccccc2)N(C(=O)c2csnn2)c2cccc3ccccc23)o1 (stereo unspecified),6.1,11.8,13.5,0.5,0.9,47.3
N#Cc1cnn2c1nc(N1CCCCC1)c1ccccc12,1.9,12.9,13.0,1,0.9,-3.4
O=C(C1CCCN(S(=O)(=O)c2cccc3nonc23)C1)N1CCC(Cc2ccccc2)CC1 (stereo unspecified),-3.4,24.1,-78.9,0.5,1.8,50.9*
O=C(O)C1CCC(=O)N1Cc1ccccc1Cl (stereo unspecified),0.2,30.2*,11.4,1,0.9,4.4
COC(=O)Oc1nsnc1N1CCOCC1,1.4,-0.3,44.7,1,0.6,3.5
Nc1cccnc1Sc1cc(Cl)cc(Cl)c1,-2.4,13.0,-71.8,0.5,1.7,48.4
CCOC(=O)CSc1nnc(CNC(=O)c2ccc(OC)cc2)n1Cc1ccccc1,0.0,3.4,9.1,0.7,0.9,30.7
CC(/C=N/N1CCN(c2ccccc2)CC1)=C\c1ccccc1,0.0,5.7,-7.7,0.7,1.1,29.6
Clc1cccc(Cl)c1Cn1cc(Br)cn1,0.4,10.9,6.1,0.7,0.9,29.4
N#C/C(C(=O)c1ccccc1)=C1/SC=C(N)N1c1ccccc1,-5.4,8.9,92.3*,0.2,0.1,81.3*
Cc1nc(N2CCN(c3ccccc3)CC2)c2c3c(sc2n1)CCC3,x,x,94.2*,0.1,0.1,94.9*
CC(=O)N1CCc2cc(S(=O)(=O)NC(Cc3ccccc3)C(=O)NC3CCCCCC3)ccc21 (stereo unspecified),-1.1,-0.8,53.0*,0.7,0.5,34.9
CCn1c(CCNC(=O)c2ccc(F)cc2)nc2ccccc21,1.4,-0.5,-230.2,0.1,3.3*,95.0*
SMILES,PostGolgi yeast,PostGolgi ctrl,CYP2C9 inhib,CYP2C19 activ,CYP2C9 activ,CYP2C19 inh
Cc1nn(Cc2ccccc2Cl)c2sc(C(=O)NCc3ccc4c(c3)OCO4)cc12,-4.4,28.6,98.8*,0.1,0,91.6*
O=C(Nc1ccc(Cl)cc1)C(c1ccccc1)N(CCO)CCO (stereo unspecified),0.0,4.8,66.4*,0.4,0.3,63.2*
Cc1nc(C)c(C(=O)C2=C(O)C(=O)N(CCCn3ccnc3)C2c2ccccc2)s1 (stereo unspecified),5.3,6.1,20.9,0.9,0.8,14.6
COc1ccc(C2CC(c3ccccc3)Nc3nc(NC(=O)c4cccs4)nn32)cc1 (stereo unspecified),2.8,4.8,24.6,1,0.8,-4.5
CCCCOc1ccccc1C1NC(=O)NC(C)=C1C(=O)OCCOCC (stereo unspecified),-3.9,7.7,74.7*,0.3,0.3,69.7*
O=C(NCC1CCCO1)C1CCN(S(=O)(=O)c2cccc3nonc23)CC1 (stereo unspecified),-0.5,0.4,-44.9,1,1.4,1.5
CCc1nnc(NC(=O)C2Cc3ccccc3CN2S(=O)(=O)c2ccc(C)cc2)s1 (stereo unspecified),5.3,40.6*,63.8*,0,0.4,98.8*
Cc1cc(NC(=O)c2cncc(Br)c2)n(-c2ccccn2)n1,4.5,4.1,-58.6,1,1.6,4.5
CCOC(=O)c1[nH]nc(-c2cc(CC)c(O)cc2O)c1-c1cscn1,9.8,8.7,34.0,0.6,0.7,41.9
CC1=C(C(=O)OC(C)C)C(c2ccc(F)cc2)NC(=O)N1 (stereo unspecified),2.1,7.5,29.9,0.2,0.7,85.0*
Cc1nc(-c2cccc(S(=O)(=O)N3CC(C)OC(C)C3)c2)cs1 (stereo unspecified),-2.7,3.4,20.5,0.2,0.8,77.1*
Cc1ccc2c(c1)nnn2C1CCN(C(=O)c2cccs2)CC1,4.1,11.4,71.9*,0.3,0.3,67.1*
COc1cccc(C(C(=O)NC(C)(C)C)N(C(=O)CCC(=O)Nc2cc(C)on2)C2CC2)c1OC (stereo unspecified),-1.3,-4.5,1.1,1,1,-4.8
C(=C\c1ccccc1)/CN1CCN(Cc2ccc3c(c2)OCCO3)CC1,10.3,14.0,-16.9,0.9,1.2,10.4
O=C(c1cccc(S(=O)(=O)N2CCCCC2)c1)N1CCN(S(=O)(=O)c2ccc(F)cc2)CC1,-5.6,-1.4,41.2,0.6,0.6,35.2
c1ccc2c(c1)nnn2-c1ncnc2sc3c(c12)CCCC3,8.3,15.8,-107.3,0.9,2.1*,11.0
COc1cccc(C(=O)Nc2cc(NC(=O)c3ccco3)ccc2OC)c1,-3.9,3.9,31.8,0.7,0.7,28.8
O=C1C(Cl)=C(NCCc2ccccc2)C(=O)N1CCc1ccccc1,-11.5,11.5,13.0,1,0.9,-2.9
COc1ccc(Oc2nccc(-c3ccccc3)c2C#N)cc1,-6.6,9.6,27.7,0.7,0.7,29.8
Cc1ccc(S(=O)(=O)C2(C(=O)Nc3ccc4c(c3)OCO4)CC2)cc1,-1.7,-0.3,83.1*,0.1,0.2,86.9*
CCCS(=O)(=O)N1CCN(C(=O)c2cccc(OC)c2)CC1,-2.4,3.4,10.6,0.2,0.9,77.7*
O=C(C1CCCO1)N1CCN(c2c3c(nc4cc(-c5ccc(F)cc5)nn24)CCC3)CC1 (stereo unspecified),-1.9,19.1,20.7,0.9,0.8,14.6
Clc1ccc(-c2nnc3n2CCCS3)cc1,-3.1,10.0,-10.6,1.1,1.1,-11.3
COc1ccc(S(=O)(=O)N2CCCC(C(=O)NC3CCCCC3)C2)cc1 (stereo unspecified),-1.6,31.6*,-30.7,1,1.3,0.9
